# Compound activity (PubChem BioAssay)
# An excerpt weighted towards active compounds, which were near 10% of everything screened.
# CtBP-E1A blk: qHTS Assay for Inhibitors of the CtBP/E1A Interaction | AlphaScreen GST-E1A/His-CtBP binding, 1536-well; active compounds read low | 0.49% of 340,000 active | activity change, % (test concentration not listed); in the data active = activity change below about -65%; inconclusive = mostly about -30% to -63%
#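 Homogeneous bead-based format: GST-tagged E1A captured on glutathione donor beads, His-tagged CtBP on nickel acceptor beads; compounds precede bead addition by 2 h at 37 °C.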
# HP1b chromo inh: HTS for Inhibitors of HP1-beta Chromodomain Interactions with Methylated Histone Tails; AlphaScreen HP1-beta / biotin-H3K9me3 peptide binding; Potency, µM (doses to about 114 µM), hits mostly inhibitors; 0.56% of 390,000 active; also: nearly all actives have a fitted effect of over 70% in size
# Target sequence (P83916 whole entry, looked up): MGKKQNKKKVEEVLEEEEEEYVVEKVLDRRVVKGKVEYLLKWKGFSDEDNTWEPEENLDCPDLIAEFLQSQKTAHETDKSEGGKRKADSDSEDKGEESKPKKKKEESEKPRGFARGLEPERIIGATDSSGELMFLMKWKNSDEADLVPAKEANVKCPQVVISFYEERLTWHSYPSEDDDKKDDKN
#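 Compound inhibition of the preformed complex between 50 nM HP1-beta and 50 nM biotinylated H3K9me3 peptide was read by AlphaScreen. Buffer was PBS pH 7.4 with 0.01% Tween-20. Incubations ran 30 min at room temperature, with 10 ug/mL donor/acceptor beads.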
# BAZ2B block: qHTS Assay for Inhibitors of BAZ2B. AlphaScreen BAZ2B-H3K14Ac peptide displacement. Potency, µM (titrated, usually from 114 µM), actives largely listed as inhibitors. Bromodomain adjacent to zinc finger domain protein 2B (Homo sapiens), Q9UIF8. 4.4% of 360,000 active. AID 504333, 2011; also: nearly all actives have a fitted effect of over 60% in size
#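 Compounds, titrated to a top concentration of 110 uM, were incubated 30 min at room temperature with preformed BAZ2B/acetyl-K14 H3 peptide complex (50 nM each). Proximity signal was measured by AlphaScreen after 20 min with beads.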
# JMJD2A Tudor inh: qHTS Assay for Inhibitors of JMJD2A-Tudor Domain. Lysine-specific demethylase 4A (Homo sapiens), O75164. Potency, µM (highest dose often 114 µM), actives largely listed as inhibitors. 4.4% of 390,000 active. AID 504339, 2011. AlphaScreen JMJD2A-Tudor / H3K4me3 peptide binding; also: nearly all actives have a fitted effect of over 50% in size
# Six1-Eya2 inh: qHTS Assay for Inhibitors of the Six1/Eya2 Interaction; 0.56% of 360,000 active; AlphaScreen GST-Six1/His-Eya2 binding, biochemical; active compounds read low; activity change, % (test concentration not listed); AID 651725, 2012; Homeobox protein SIX1 (Homo sapiens) + Protein phosphatase EYA2 (Homo sapiens), …; in the data active = activity change below about -65%; inconclusive = mostly about -30% to -63%
#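 Compounds are tested against tagged Six1 and Eya2 proteins bridged by glutathione donor and nickel acceptor beads; after a one-hour incubation at 37 °C without light, AlphaScreen emission is recorded.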
# G9a block: qHTS Assay for Inhibitors of Histone Lysine Methyltransferase G9a; Potency, µM (doses to about 102 µM), hits mostly inhibitors; AID 504332, 2011; 8.8% of 350,000 active; Histone-lysine N-methyltransferase EHMT2 (Homo sapiens), Q96KQ7; G9a H3K9 monomethylation, AlphaScreen, 2 h; also: nearly all actives have a fitted effect of over 75% in size
# Target sequence (Q96KQ7 913-1193 limits assumed): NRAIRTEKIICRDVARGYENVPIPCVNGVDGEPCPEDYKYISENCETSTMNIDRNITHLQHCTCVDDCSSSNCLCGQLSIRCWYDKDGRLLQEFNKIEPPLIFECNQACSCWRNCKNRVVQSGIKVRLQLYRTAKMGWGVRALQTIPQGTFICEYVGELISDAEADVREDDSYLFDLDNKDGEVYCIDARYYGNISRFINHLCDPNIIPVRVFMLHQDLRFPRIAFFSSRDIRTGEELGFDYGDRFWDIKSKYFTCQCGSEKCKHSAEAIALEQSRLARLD
#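 Compounds were preincubated with 20 nM G9a for 15 min, after which biotinylated H3K9 peptide (500 nM) and SAM (20 uM) started a 2 h room-temperature reaction. Monomethylated product was quantified by antibody-based AlphaScreen chemiluminescence.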
# Numbers stand for hits; i = inactive; ? = inconclusive; nt = not tested or not shown; [ ] = another dose, or the depositor's remark. Unless noted, calls follow the shape of the dose curve; as a rule, active = well fitted inhibition curve with a large enough effect; inconclusive = small, poorly fitted or top-dose-only effect; inactive = no such curve, though single readings can be large or run the other way.
SMILES,CtBP-E1A blk,HP1b chromo inh,BAZ2B block,JMJD2A Tudor inh,Six1-Eya2 inh,G9a block
COc1cc(OC)c(-c2sc(Nc3ccccc3)n[n+]2-c2ccc(F)cc2)cc1OC,i,i,i,i,i,i
CSc1ccc(C2C(C#N)=C(N)Oc3c2ccc(=O)c2c(C)oc(C)c32)cc1 (centres undefined),i,?,?,56µM,?,32µM
COc1ccc(C)cc1NC(=O)N1CCCn2nc(C)cc21,nt,i,i,i,nt,i
Cc1cc(C)cc(C(=O)NC(CC(N)=O)c2ccc(NCCN3CCOCC3)c([N+](=O)[O-])c2)c1 (centres undefined),i,i,i,i,i,?
Cc1cccc(C(=O)Nc2ccc(C(=O)OCc3cc(=O)n4c5c(sc4n3)CCCC5)cc2)c1,nt,i,i,i,nt,i
Cc1ccc2nc(COc3cccc(NC(=O)COc4ccccc4F)c3)cc(=O)n2c1,nt,i,i,i,nt,i
CCOc1ccc(S(=O)(=O)NCC(c2ccc(N(C)C)cc2)N2CCCC2)cc1 (centres undefined),nt,i,35µM,?,nt,20µM
COc1ccc(Cc2nnc(N/N=C/c3ccc(O)cc3O)[nH]c2=O)cc1OC,-93.1,i,5.01µM,14.1µM,-87.6,i
COc1cccc(CN2CCC2(C)C(=O)NCCc2ccccn2)c1OC (centres undefined),i,nt,nt,nt,i,nt
Cc1ccc2c(c1)c(C)c(C)n2CC(O)Cn1nc(C)cc1C (centres undefined),i,i,i,?,i,44.7µM
COCCn1c(C)cc(O)c(C(c2ccc(Cl)cc2)N2CCCCC2)c1=O (centres undefined),nt,i,i,i,nt,?
COc1ccc(C(=O)N/C(=C\c2ccccc2)C(=O)NC(CC(C)C)C(=O)O)cc1 (centres undefined),i,i,i,i,i,i
CN(C)c1ccc(Nc2nc(N)c([N+](=O)[O-])c(N3CCOCC3)n2)cc1,?,?,35.5µM,?,i,7.08µM
COc1ccc(CCNC(=O)COc2cc(O)c3c(c2)OC(C)(C)CC3=O)cc1,i,i,i,i,i,nt
COc1ccc(-c2nnc3ccc(SC)nn23)cc1,i,i,i,i,i,i
CC1CCCN(S(=O)(=O)c2ccc(NC(=O)CN3CCCCC3)cc2)C1 (centres undefined),i,i,i,?,i,45µM
CCn1nc(C)c2c(-c3ccccc3)cc(=O)n(C(C)C(=O)NCc3ccc(C)cc3)c21 (centres undefined),nt,i,i,i,nt,i
Cc1[nH]c2ccccc2c1SCc1n[nH]c(=S)n1C,nt,i,i,10µM,i,3.98µM
COc1ccccc1CNc1ccc(C(=O)O)cc1,i,i,i,i,i,i
CCOc1ccc2oc(=O)cc(CN3CCN(C(=O)c4ccc(Cl)cc4)CC3)c2c1,nt,i,i,i,nt,i
C/C(=N/NS(=O)(=O)c1cccc([N+](=O)[O-])c1)c1ccc2c(c1)OCO2,i,i,i,i,i,32µM
CCC(=O)Nc1ccc(CC)cc1-c1nc2ccccc2n(Cc2ccccc2)c1=O,nt,i,i,i,nt,i
Cc1cccc(NC(=O)c2ccccn2)c1C,i,i,i,7.9µM,i,?
O=C1c2ccccc2C(=O)N1CCOc1ccccc1Br,i,i,i,i,i,i
COc1ccc(-c2csc(Cc3nnc(N4CCOCC4)n3-c3ccccc3)n2)cc1,i,i,i,i,i,50µM
Cc1cc(-c2ccccc2)nc2cc(C(=O)Nc3cc(C(F)(F)F)ccc3Cl)nn12,nt,i,?,?,nt,?
COc1ccccc1CNCc1ccc(OC)c2ccccc12,i,i,nt,18µM,i,nt
